# Reference: PubChem BioAssay
# Activity calls are given as the source filed them. Unless noted, how the calls were made is not given here.
# Experiments:
# [1] = test system: Wnt5a (protein binding on small-molecule microarray); assay: small molecules binding Wnt5a protein – biophysical, small-molecule microarray, 635/667 nm fluorescence, primary screen (AID 1142); conditions: 635 nm fluorescence, higher = more signal;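 further: fluorescence read at 667 nm with signal to noise per printed feature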
# [2] = ATP-based viability of Huh7 replicon cells – cell-based, CellTiter-Glo luminescence, basal, 48 h, cytotoxicity control for HCV replication inhibitor project, primary screen (AID 1143); conditions: higher = more signal, called active from +8 up or from −8 down;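 further: Huh7 hepatoma cells carrying a hepatitis C replication reporter with no stimulus; test concentration not given here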
# [3] = Pseudomonas biofilm growth suppression – PAO1 strain, BacTiter-Glo luminescence, LB-PBS, primary screen (AID 1144); conditions: P. aeruginosa PAO1 biofilm, 12 h, higher = more signal
# [4] = basal CRE-LacZ reporter activity in PC12 – cell-based, unstimulated, primary screen (AID 1145); conditions: no forskolin, luminescence, 4.5 h, higher = more signal, called active from +8 up or from −8 down
# [5] = forskolin-driven CRE-LacZ activity in PC12 – cell-based, CRE-LacZ reporter, forskolin-stimulated, primary screen (AID 1146); conditions: luminescence, 4.5 h, higher = more signal, called active from +8 up or from −8 down;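 further: PC12 cells with 6xCRE LacZ reporter stimulated by forskolin 10 µM; beta-galactosidase reporter signal reflecting CREB driven transcription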
# [6] = target: Streptavidin (Streptomyces avidinii) (UniProt P22629); assay: compounds binding control protein streptavidin – biophysical, small-molecule microarray, 635/667 nm fluorescence, artefact control for SMM compound annotation, primary screen (AID 1147); conditions: higher = more signal;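 further: signal reflects streptavidin binding to arrayed compounds as a control protein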
# [7] = probe aInhba binding on compound microarray – biochemical, small-molecule microarray, 635/667 nm fluorescence, primary screen (AID 1148); conditions: higher = more signal;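 further: score merges 667nm spot fluorescence with signal-to-noise for antibody binding to printed compounds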
# Torsin-1A (Homo sapiens) [8] = target: Torsin-1A (Homo sapiens) (UniProt O14656); assay: TOR1A wild-type binding on microarray – cell lysate, small-molecule microarray, lysate, 635/667 nm, primary screen (AID 1149); conditions: COS7 hTOR1A-WT lysate, 635 nm fluorescence, higher = more signal
# Torsin-1A (Homo sapiens) [9] = target: Torsin-1A (Homo sapiens) (UniProt O14656); assay: torsin A mutant lysate binding on microarrays – cell lysate, small-molecule microarray, COS7 lysate, 635/667 nm fluorescence, primary screen (AID 1150); conditions: COS7 hTOR1A mutant lysate, 635 nm fluorescence, higher = more signal;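 further: score pools 667 nm emission and signal to noise measuring lysate protein binding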
# [10] = test system: Sonic hedgehog protein (Shh); assay: Sonic hedgehog microarray binding compounds – biochemical, small-molecule microarray, 635/667 nm fluorescence, primary screen (AID 1151); conditions: 635 nm fluorescence, higher = more signal;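 further: Shh protein binding to compounds spotted on small-molecule microarray slides; score combines spot fluorescence intensity with signal-to-noise across triplicate slides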
# Chain of Streptavidin (Streptomyces avidinii) (P22629 whole entry, looked up): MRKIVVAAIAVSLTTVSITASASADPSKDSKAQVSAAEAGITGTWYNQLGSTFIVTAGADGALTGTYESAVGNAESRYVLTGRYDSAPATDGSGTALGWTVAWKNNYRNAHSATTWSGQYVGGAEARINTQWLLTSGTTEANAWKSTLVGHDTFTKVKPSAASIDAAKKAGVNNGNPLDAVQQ
# Chain of Torsin-1A (Homo sapiens) (O14656 whole entry, looked up): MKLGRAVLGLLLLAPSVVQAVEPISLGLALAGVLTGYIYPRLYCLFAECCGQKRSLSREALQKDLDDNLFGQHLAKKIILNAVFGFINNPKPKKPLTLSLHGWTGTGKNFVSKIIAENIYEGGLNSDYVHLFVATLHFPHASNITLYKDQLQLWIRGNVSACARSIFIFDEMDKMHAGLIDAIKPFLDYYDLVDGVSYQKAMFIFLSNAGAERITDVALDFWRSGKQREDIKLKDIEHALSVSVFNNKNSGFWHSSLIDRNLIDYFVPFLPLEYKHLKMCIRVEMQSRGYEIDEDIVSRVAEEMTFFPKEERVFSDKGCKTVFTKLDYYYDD
SMILES,composite z-score [1],z-score [2],z-score [3],z-score [4],z-score [5],composite z-score [6],composite z-score [7],composite z-score (Torsin-1A (Homo sapiens) [8]),composite z-score (Torsin-1A (Homo sapiens) [9]),composite z-score [10]
CC(C)CON=C1C[C@@H](O)[C@@H](O)[C@@H]2[C@@H]3C(=O)N(c4ccc(F)cc4F)C(=O)[C@@H]3CC[C@H]12,0.0062,-0.86 (inactive),-0.359 (inactive),-1.29 (inactive),-0.907 (inactive),0.9,-0.243,0.224,-0.0086,1.25
COc1cccc([C@H]2Oc3ccc(OC)cc3C(=NO[C@H](C)c3cn([C@H](CO)Cc4ccccc4)nn3)[C@@H]2O)c1,-0.0943,0.474 (inactive),0.829 (inactive),3.87 (inactive),-0.345 (inactive),-0.706,-0.104,-0.0667,1.44,0.326
CCCNC(=O)OC[C@H]1O[C@H](CCON=C(C)C)C=C[C@@H]1Oc1ccc(OC)cc1,-0.0092,0.599 (inactive),-0.523 (inactive),-0.152 (inactive),-0.315 (inactive),0.102,-0.0791,-0.0198,-0.0963,-0.318
COC(=O)[C@@H]1CC[C@H](C)[C@@H](c2ccc(C)cc2)N1C(=O)c1ccc(C=NOC[C@@H](C)[C@H](OCc2ccccc2)C(C)C)cc1,0.156,-1.17 (inactive),0.978 (inactive),6.15 (inactive),-0.207 (inactive),0.409,-0.018,0.0707,0.537,1.28
CC(C)(C)N1C(=O)[C@H]2[C@H]3[C@H](O)[C@H](O)CC(=NO[C@@H]4O[C@H](CO)[C@@H](O)[C@H](O)[C@H]4O)[C@H]3CC[C@H]2C1=O,0.0479,-2.05 (inactive),0.745 (inactive),-0.656 (inactive),-0.0093 (inactive),-0.132,0.179,0.462,0.0791,0.345
CCOC(=O)NN=C1C[C@@H](O)[C@@H](O)[C@@H]2[C@@H]3C(=O)N([C@@H](C)c4ccccc4)C(=O)[C@@H]3CC[C@@H]12,0.229,0.261 (inactive),-0.353 (inactive),-0.475 (inactive),-0.14 (inactive),-0.468,-0.0313,2.58,2.5,1.37
COC(=O)[C@H](C)NC(=O)CCC1CC(OC(=O)NCc2cccc3ccccc23)CC2(CCCC(COC(=O)NCC(c3ccccc3)c3ccccc3)O2)O1 (stereo not given in full),0.345,-0.145 (inactive),-0.155 (inactive),-0.437 (inactive),2.17 (inactive),-0.244,-0.11,0.113,0.452,0.759
O=C1C[C@@H](O)[C@@H](O)[C@@H]2[C@@H]3C(=O)N(C[C@@H]4CCCO4)C(=O)[C@@H]3CC[C@@H]12,0.191,0.149 (inactive),-0.213 (inactive),0.246 (inactive),0.287 (inactive),0.622,0.0956,0.232,0.206,0.678
O=C1[C@H]2[C@H]3[C@H](O)[C@H](O)CC(=NOC[C@@H](O)COCc4ccco4)[C@@H]3CC[C@H]2C(=O)N1C[C@@H]1CCCO1,0.149,0.0304 (inactive),0.835 (inactive),-0.207 (inactive),-0.0793 (inactive),-0.0625,-0.263,3.22,3.3,1.59
CC(=O)OC[C@H]1O[C@H](C#Cc2ccccc2)C=C[C@@H]1OC(C)=O,-0.118,-2.96 (inactive),0.908 (inactive),-0.256 (inactive),3.76 (inactive),0.0752,-0.182,0.398,-0.0454,0.337
C[C@@H]1NC(=O)[C@@H](C)COC(=O)[C@H](C)NC(=O)[C@@H](C)COC1=O,0.192,-3.21 (inactive),-0.906 (inactive),0.427 (inactive),-0.105 (inactive),-0.335,-0.0791,0.179,-0.231,0.234
CCc1cc2c(nc1CC)CCN(CCC(C)=NO[C@H](C)c1cn([C@@H]3COC[C@H]3O)nn1)C2,-0.0763,0.401 (inactive),1.7 (inactive),0.238 (inactive),-0.183 (inactive),0.383,-0.0963,0.161,0.292,0.282
COC(=O)C=CCCc1coc(C=CCNC(=O)OC)n1,0.4,-0.0328 (inactive),-0.0662 (inactive),0.38 (inactive),0.702 (inactive),0.0242,0.432,0.583,0.205,1.15
COC(=O)CC=C[C@@H](C)[C@@H](C=NO[C@@H]1O[C@H](COC(C)=O)[C@@H](OC(C)=O)[C@H](OC(C)=O)[C@H]1OC(C)=O)NS(=O)(=O)c1ccc(C)cc1,-0.0003,0.0322 (inactive),-0.202 (inactive),7.64 (inactive),1.02 (inactive),-0.909,0.0086,0.514,0.311,0.629
CCOC(=O)[C@H](CC(C)C)NC(=O)CCC1CC(OC(=O)NCc2ccc3c(c2)OCO3)CC2(CCCC(COC(=O)NCc3cccc(C(F)(F)F)c3)O2)O1 (stereo not given in full),-0.194,-0.183 (inactive),-0.67 (inactive),0.11 (inactive),0.814 (inactive),-0.113,0.0184,0.175,-0.272,0.387
COC(=O)CC=C[C@@H](C)[C@@H](C=NO[C@@H](C)c1cn([C@H](CO)Cc2ccccc2)nn1)OC,-0.251,-0.323 (inactive),-0.54 (inactive),0.597 (inactive),0.0826 (inactive),0.303,-0.128,0.652,0.278,0.469
C=CC[C@@H]1C=C[C@H](ON=C2[C@H]3CCn4c(=O)n(-c5ccccc5)c(=O)n4[C@H]3[C@H](O)[C@@H]3O[C@H]23)[C@@H](CO)O1,0.132,1.17 (inactive),-0.0199 (inactive),0.164 (inactive),0.312 (inactive),0.43,-0.0736,-0.207,0.369,0.23
Cc1cc2c(c(=O)o1)[C@@H](O)[C@H]1O[C@H]1C2=O,0.149,0.773 (inactive),0.0297 (inactive),-0.255 (inactive),0.0917 (inactive),0.361,0.0073,0.102,0.253,1.1
O=C1C=C[C@@H](O)[C@@H]2[C@@H]3C(=O)N(C[C@@H]4CCCO4)C(=O)[C@@H]3CC[C@@H]12,-0.142,-0.228 (inactive),0.477 (inactive),-0.295 (inactive),-0.593 (inactive),-0.029,-0.0424,0.294,0.462,0.159
COc1cc(O)c(C(=O)C=Cc2ccc3c(c2)OCO3)c(OC)c1,0.0926,-2.56 (inactive),1.1 (inactive),0.286 (inactive),0.528 (inactive),-0.379,-0.0332,-0.404,-0.19,0.782
CO[C@@H]1C=CCC(=O)N2CCC[C@H]2C(=O)OC[C@@H](C)C(=O)OC[C@H]1C,0.172,-0.0949 (inactive),-1.23 (inactive),-0.0234 (inactive),0.2 (inactive),-0.482,-0.0762,-0.0067,0.652,1.68
COc1ccc(O[C@H]2C=C[C@@H](c3ccccc3)O[C@@H]2CON=C2[C@H]3CCn4c(=O)n(-c5ccccc5)c(=O)n4[C@H]3[C@H](O)[C@@H]3O[C@H]23)cc1,0.185,-1.53 (inactive),1.92 (inactive),0.834 (inactive),-0.016 (inactive),0.836,-0.2,0.0461,0.066,0.536
CCOC(=O)NN=C1C[C@@H](O)[C@@H](O)[C@@H]2[C@@H]3C(=O)N(Cc4ccc5c(c4)OCO5)C(=O)[C@@H]3CC[C@H]12,-0.193,-0.136 (inactive),1.46 (inactive),-0.658 (inactive),0.619 (inactive),-0.563,-0.128,-0.566,-0.282,0.14
CCOC(=O)[C@H](CC(C)C)NC(=O)CCC1CC(OC(=O)NCc2cccc3ccccc23)CC2(CCCC(COC(=O)NCCc3ccc(Cl)cc3)O2)O1 (stereo not given in full),0.0502,-0.933 (inactive),-1.39 (inactive),-0.707 (inactive),-1.17 (inactive),0.614,-0.0987,0.549,0.372,0.728
O=C1C=C[C@@H](O)[C@@H]2[C@@H]3C(=O)N(c4ccc(F)cc4F)C(=O)[C@@H]3CC[C@@H]12,0.15,-1.18 (inactive),0.0333 (inactive),0.332 (inactive),0.41 (inactive),0.275,-0.123,1.15,0.629,0.93
C[C@@H](ON=C1[C@H]2CCn3c(=O)n(-c4ccccc4)c(=O)n3[C@H]2[C@H](O)[C@@H]2O[C@H]12)c1cn([C@@H]2COC[C@H]2O)nn1,0.134,0.981 (inactive),0.58 (inactive),0.085 (inactive),0.258 (inactive),0.189,0.0028,0.436,0.63,0.438
CCOC(=O)[C@H](CC(C)C)NC(=O)CCC1CC(OC(=O)NCc2cccc3ccccc23)CC2(CCCC(COC(=O)NCCC(C)C)O2)O1 (stereo not given in full),0.0463,-2.6 (inactive),-1.52 (inactive),0.563 (inactive),-0.535 (inactive),-0.589,-0.0736,-0.0418,0.185,0.784
COc1cccc([C@@H]2Oc3ccc(OC)cc3C(=O)[C@H]2O)c1,0.115,-4.86 (inactive),-1.15 (inactive),5.45 (inactive),-0.344 (inactive),2.33,-0.152,0.496,0.42,0.813
CO[C@H]1COC(=O)CC=C[C@H](C)COC(=O)[C@@H](C)NC(=O)CC=C[C@@H]1C,0.042,-2.06 (inactive),-1.59 (inactive),-0.31 (inactive),-0.0543 (inactive),0.0677,-0.25,2.78,2.8,2.08
